Source: PubChem
An excerpt weighted towards active compounds, which were near 2.9% of everything screened.
PAFAH1B2 FP inh – inhibitors of human PAFAH1B2; AID 492953; actives 1.2% (n = 340,000); inhibition, % at 3.39 µM; P68402; recombinant PAFAH1B2, FP-rhodamine activity probe, fluorescence polarization;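 active = inhibition above the mean of all tested compounds plus 3 SD, cut at about 24% in these data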;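 also: 0% = enzyme with DMSO and 100% = wells lacking PAFAH1B2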
Target sequence (P68402 whole entry, looked up): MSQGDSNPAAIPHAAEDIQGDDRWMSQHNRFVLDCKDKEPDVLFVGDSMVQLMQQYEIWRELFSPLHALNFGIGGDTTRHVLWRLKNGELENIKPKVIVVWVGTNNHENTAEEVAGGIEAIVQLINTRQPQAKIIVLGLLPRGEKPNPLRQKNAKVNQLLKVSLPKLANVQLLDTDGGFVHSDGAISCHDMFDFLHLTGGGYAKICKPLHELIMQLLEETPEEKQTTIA
PME-1 inh – blocks human protein phosphatase methylesterase 1 | actives 0.53% (n = 320,000) | inhibition, % at 5.9 µM | Q9Y570 | recombinant PME-1, FP-Rh probe fluorescence polarization;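 active = inhibition above the campaign mean of all compounds plus 3 SD, cut at about 26% in these data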;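 also: competitive labeling of PME-1 active site by serine hydrolase directed probe; 0% = PME-1 with DMSO and 100% = wells lacking PME-1 enzyme; inhibitors block probe labeling so polarization falls and inhibition rises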
PAFAH1B3 inh – PAFAH1B3 (human) inhibition; Q15102; recombinant PAFAH1B3, FP-rhodamine probe, fluorescence polarization; inhibition, % at 3.39 µM; actives 0.28% (n = 340,000); AID 492972;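 active = inhibition above the screen-wide average of all tested compounds plus 3 SD, cut at about 25% in these data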;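 also: 0% = enzyme with DMSO only and 100% = wells lacking PAFAH1B3 protein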
Target sequence (Q15102 whole entry, looked up): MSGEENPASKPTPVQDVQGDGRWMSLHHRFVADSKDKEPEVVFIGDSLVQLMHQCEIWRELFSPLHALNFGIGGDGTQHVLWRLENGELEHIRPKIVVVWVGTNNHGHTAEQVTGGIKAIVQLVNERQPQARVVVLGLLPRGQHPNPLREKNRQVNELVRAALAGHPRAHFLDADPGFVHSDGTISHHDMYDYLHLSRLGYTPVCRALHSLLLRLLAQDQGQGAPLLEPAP
PAFAH2 inh – inhibitors of human PAFAH2; recombinant PAFAH2, FP-rhodamine activity probe, fluorescence polarization; inhibition, % at 3.39 µM; actives 0.99% (n = 340,000); Q99487; AID 492956;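 active = inhibition above the mean over all tested compounds plus 3 SD, cut at about 30% in these data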;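 also: inhibitors block probe labeling of enzyme so polarization drops; 0% = enzyme with DMSO and 100% = wells lacking PAFAH2 protein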
pPAFAH inh – pPAFAH (human) enzyme inhibition; inhibition, % at 3.39 µM; recombinant pPAFAH, FP-rhodamine probe fluorescence polarization; actives 1.5% (n = 330,000);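 active = inhibition above the mean inhibition across the screen plus 3 SD, cut at about 25% in these data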;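 also: inhibitors block binding of the rhodamine activity-based probe so polarization drops; 0% = enzyme with DMSO and 100% = wells lacking pPAFAH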
Fam108B counter – Fam108B inhibition, counter-screen for RBBP9 inhibitors | recombinant Fam108B, FP-Rh probe fluorescence polarization | inhibition, % at 9.51 µM | actives 0.33% (n = 300,000);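 active = inhibition above the screen mean inhibition plus 3 SD, computed separately per campaign, cut at about 18% in these data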;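 also: inhibitors lower polarization as less probe binds the enzyme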
An asterisk follows results filed as active; . = not tested or not shown.

SMILES	PAFAH1B2 FP inh	PME-1 inh	PAFAH1B3 inh	PAFAH2 inh	pPAFAH inh	Fam108B counter
O=[N+]([O-])c1ccccc1CCc1ccccc1[N+](=O)[O-]	1	.	12	10	.	.
CCN(C[C@H]1N[C@@](Cc2ccccc2)(C(=O)OC)[C@H]2C(=O)N(C)C(=O)[C@@H]12)C(=O)Nc1ccc(C(F)(F)F)cc1	4	.	6	12	1	.
O=C(/C=C/c1ccco1)NC(=S)Nc1ccc(O)c(-c2nc3ccccc3s2)c1	-3	1	-1	13	25*	-7
CCOc1ccc(OCCC(=O)NNC(=O)c2cc(OC)c(OC)c(OC)c2)cc1	3	-11	7	2	-4	-1
CCC(CC)NC(=O)COC(=O)c1ccc(OCc2ccc(C(C)=O)cc2OC)c(OC)c1	-3	-8	4	77*	27*	-6
O=[N+]([O-])c1ccc(S(=O)(=O)NN=Cc2ccc3c(c2)OCO3)cc1	8	.	4	15	.	.
CCN1C(=O)N/C(=C/c2ccc(C)o2)C1=O	2	0	1	0	0	-3
COc1ccc(-c2noc(N3CCCC(C(=O)Nc4ccc(F)cc4F)C3)n2)cc1 (stereo not given)	4	-1	3	2	3	-6
CC(C)=NNc1nc2sc3c(c2c(=O)[nH]1)CC(C)(C)OC3	1	36*	-2	2	5	-4
CSc1ncccc1C(=O)OCC(=O)NC1CCCC1	4	7	-3	15	1	.
COc1ccc(S(=O)(=O)Nc2ccccc2C)cc1C(=O)N1CCOCC1	1	-2	3	8	26*	3
Cc1oc2cc3oc(=O)c(CCC(=O)NCCN4CCOCC4)c(C)c3cc2c1C	-7	0	13	1	-1	-1
Cc1ccc2nsnc2c1NS(=O)(=O)c1c(C)ccc2nsnc12	6	31*	9	6	7	-3
O=C1NC[C@@H](c2ccccc2)OC(=O)[C@H](Cc2ccc(F)cc2)C/C=C\C[C@H]1CC(=O)N(CCO)Cc1ccccc1	29*	.	7	5	-1	.
COc1ccccc1N1CCN(CCN2C(=O)CC(=C3c4ccccc4-c4ccccc43)C2=O)CC1	.	3	.	.	29*	6
CCN(c1ccccc1)S(=O)(=O)c1ccc(Oc2ccc(C(C)=O)cc2OC)nc1	7	0	2	5	5	.
Nc1nc(NCC(=O)O)nc(NCc2ccccc2)c1[N+](=O)[O-]	28*	-1	10	-1	4	-2
O=C(NC1CCCc2ccccc21)C1CCN(S(=O)(=O)c2ccccc2F)CC1 (stereo not given)	4	58*	5	8	5	-6
Cc1cc(SCc2cccc(C(F)(F)F)c2)nc(=O)[nH]1	0	0	5	5	8	2
Fc1cccc2sc(Nc3nnc(-c4ccccc4)o3)nc12	12	28*	1	33*	25*	14
COc1cc(/C=C2\SC(=O)N(Cc3ccc(F)cc3)C2=O)cc([N+](=O)[O-])c1O	5	.	5	29	.	.
Cc1ccc(CCNC(=O)C2CCCN(S(=O)(=O)c3c(C)nn(C)c3C)C2)cc1 (stereo not given)	29*	1	10	-2	5	5
O=C(c1coc(=O)c(Br)c1)N1CCC(C(O)(c2ccccc2)c2ccccc2)CC1	4	1	6	3	5	-2
CCN(CC)c1ccc(NC(=S)NC(=O)c2cccs2)cc1	6	9	9	9	10	3
O=C(CCSCc1ccc(Cl)cc1)NC1CCCC1	27*	-1	1	-2	4	6
SMILES	PAFAH1B2 FP inh	PME-1 inh	PAFAH1B3 inh	PAFAH2 inh	pPAFAH inh	Fam108B counter
CCOC(=O)CSc1nnc(NC(=O)CN2CCN(C=O)CC2)s1	52*	-4	4	2	3	7
O=C(O)c1cc(-c2ccc(Cl)c(Cl)c2)n(-c2ccccc2)n1	29*	-1	1	-2	6	-4
CCC1OC23CCCCC2C(C#N)(C(=N)O3)C1(C#N)C#N (stereo not given)	34*	10	33*	48*	9	0
O=C1NN(c2ccc(Cl)cc2)C(=O)/C1=C\c1ccc(-c2cccc(C(=O)O)c2)o1	21	.	27*	36*	.	.
OCCC1CN(Cc2nc3ccccc3s2)CCN1C1CCCC1 (stereo not given)	2	5	8	-4	0	4
CC(C)(C)OC(=O)NCCCCCNC(=O)c1nc[nH]c1C(=O)NCCCCCNC(=O)OC(C)(C)C	6	.	8	-4	5	.
Cc1c(C(=O)N2CCOCC2)c(S(=O)(=O)N2CCN(c3ccc(Cl)cc3)CC2)c(C)n1C	12	2	2	16	7	-2
CC(C)(C)c1ccc(OCC(=O)NNC(=O)Nc2ccccc2)cc1	39*	-6	6	-4	30*	0
CCOc1ccc(CNc2ccc(N3CCCC3)cc2)cc1	4	2	6	1	33*	2
Cc1ccc(S(=O)(=O)N2CCCCC2)cc1NC(=O)COC(=O)c1ccc2c(c1)OCO2	4	40*	3	15	10	-3
O=C(NC1CC1)c1ccc(Cl)c(S(=O)(=O)N2CCOCC2)c1	4	-6	12	-5	3	2
CCOC(=O)C1CCCN(CC(=O)Nc2nccs2)C1 (stereo not given)	2	-5	5	2	28*	-1
O=C(COC(=O)c1c(Cl)cccc1Cl)NC1CCCCCCC1	12	.	6	7	10	.
CN(Cc1ccccc1)C(=O)COc1cc(=O)n(C)c2ccccc12	9	-2	-9	-9	32*	-4
CCCCc1cc(=O)oc2cc(C)c(CN3CCCC3)c(O)c12	1	-3	5	16	30*	1
O=S(=O)(Nc1ccc(Cc2ccncc2)cc1)c1ccc(Br)s1	10	20	10	3	26*	0
CCCn1c(/C=C/c2ccco2)nc2ccccc21	7	2	8	18	25*	0
COc1ccc(-n2nc3c(c2NC(=O)C2CC(=O)N(c4ccccc4)C2)CS(=O)(=O)C3)cc1 (stereo not given)	-4	1	-3	-5	3	-3
CCn1c(SCC(=O)N/N=C/C=C\c2ccco2)nc2ccccc21	-3	-7	-6	5	25*	7
Cc1ccc(N=Cc2nc(/C=C/c3cccc([N+](=O)[O-])c3)oc2O)cc1	0	27*	-5	4	-2	-1
